Laboratory results: PubChem BioAssay (NCI)
This is part of a sample that, as a whole, favours compounds with a hit. Of some 83,000 tested, about 20% had one in any assay.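 Testing used 96-well plates and a 48-hour single-concentration exposure. Example: -40 means 40% of the starting cells died.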 Values without a mark were called inactive. Activity calls are given as the source filed them. Rule for the calls: active = growth percent below 10; inactive = the rest.

Columns and labels:
Test in all cases: NCI-60 one-dose screen, 48 h (100 = growth as untreated, 0 = no growth, -100 = all killed)
Conditions in all cases: 10 µM unless noted
[1] = tested on: NCI-H23 lung
[2] = tested on: NCI-H226 lung
[3] = tested on: NCI-H322M lung
[4] = tested on: HOP-62 NSCLC
[5] = tested on: NCI-H460 lung
[6] = tested on: HOP-92 NSCLC
[7] = tested on: NCI-H522 lung
[8] = tested on: A549/ATCC NSCLC
[9] = tested on: 786-0 renal
[10] = tested on: COLO 205 colon
[11] = tested on: DU-145 prostate
[12] = tested on: K-562 leukemia
[13] = tested on: MALME-3M melanoma
[14] = tested on: MDA-MB-231 breast
[15] = tested on: RXF 393 renal
[16] = tested on: SF-268 CNS
[17] = tested on: SF-295 CNS
[18] = tested on: SF-539 CNS
[19] = tested on: UACC-257 melanoma
[20] = tested on: M14 melanoma

Question: Which growth [1] does the source give for CCN(CC)c1ccc(CNc2cc(C)nc3ccccc23)cc1 here?
Answer: 26.9%

Question: What about the growth [2] of the same compound?
Answer: 56.2%

Question: And the growth [3]?
Answer: 80.3%

Question: And the growth [4]?
Answer: 77.1%

Question: And the growth [5]?
Answer: 58.2%

Question: And the growth [6]?
Answer: 49.6%

Question: And the growth [7]?
Answer: 53.5%

Question: And the growth [8]?
Answer: 72.7%

Question: What about the growth [9] of the same compound?
Answer: 79.1%

Question: What about the growth [10] of the same compound?
Answer: 1.94% (active)

Question: And the growth [11]?
Answer: 77.8%

Question: What about the growth [12] of the same compound?
Answer: 31%

Question: What about the growth [13] of the same compound?
Answer: 69.8%

Question: What about the growth [14] of the same compound?
Answer: 66.6%

Question: And the growth [15]?
Answer: 68.8%

Question: And the growth [16]?
Answer: 87.7%

Question: What about the growth [17] of the same compound?
Answer: 50.9%

Question: And the growth [18]?
Answer: 74.7%

Question: What about the growth [19] of the same compound?
Answer: 62.5%

Question: And the growth [20]?
Answer: 64.8%

Question: How did the growth [1] turn out when COc1ccc(/C=C/C(=O)c2cc(OC)c(OC)c(OC)c2)cc1OCC(=O)Nc1nc2ccc(OC(F)(F)F)cc2s1 was run?
Answer: 11.5%

Question: And the growth [2]?
Answer: 40.6%

Question: And the growth [3]?
Answer: 4.88% (active)

Question: What about the growth [4] of the same compound?
Answer: -53.3% (active)

Question: What about the growth [5] of the same compound?
Answer: -22.9% (active)

Question: What about the growth [6] of the same compound?
Answer: 54.9%

Question: What about the growth [7] of the same compound?
Answer: -35.5% (active)

Question: And the growth [8]?
Answer: 14.7%

Question: And the growth [9]?
Answer: 58.9%

Question: And the growth [10]?
Answer: 77%

Question: And the growth [11]?
Answer: -30.3% (active)

Question: And the growth [12]?
Answer: 5.93% (active)

Question: What about the growth [13] of the same compound?
Answer: 26.8%

Question: And the growth [14]?
Answer: -16.1% (active)

Question: And the growth [15]?
Answer: -29.7% (active)

Question: What about the growth [16] of the same compound?
Answer: 9.91% (active)

Question: And the growth [17]?
Answer: 0.996% (active)

Question: And the growth [18]?
Answer: -58.4% (active)

Question: What about the growth [19] of the same compound?
Answer: 68.6%

Question: What about the growth [20] of the same compound?
Answer: 1.09% (active)

Question: With COc1cccc(C(=O)NNc2nc(Cl)nc(Cl)n2)c1 as the compound, how does the growth [1] read?
Answer: 99.1%

Question: What about the growth [2] of the same compound?
Answer: 105%

Question: And the growth [3]?
Answer: 98.5%

Question: And the growth [4]?
Answer: 104%

Question: And the growth [5]?
Answer: 107%

Question: And the growth [6]?
Answer: 98.3%

Question: What about the growth [7] of the same compound?
Answer: 100%

Question: And the growth [8]?
Answer: 105%

Question: And the growth [9]?
Answer: 101%

Question: And the growth [10]?
Answer: 107%

Question: What about the growth [11] of the same compound?
Answer: 105%

Question: What about the growth [12] of the same compound?
Answer: 96.7%

Question: What about the growth [13] of the same compound?
Answer: 100%

Question: What about the growth [14] of the same compound?
Answer: 104%

Question: And the growth [15]?
Answer: 109%

Question: What about the growth [16] of the same compound?
Answer: 103%

Question: And the growth [17]?
Answer: 101%

Question: What about the growth [18] of the same compound?
Answer: 100%

Question: What about the growth [19] of the same compound?
Answer: 102%

Question: And the growth [20]?
Answer: 102%

Question: With CN(CCC(=O)c1ccccc1)CCC(=O)c1ccccc1 as the compound, how does the growth [1] read?
Answer: 91.5%

Question: And the growth [2]?
Answer: 97.4%

Question: And the growth [3]?
Answer: 96.4%

Question: What about the growth [4] of the same compound?
Answer: 100%

Question: And the growth [5]?
Answer: 97.9%

Question: And the growth [6]?
Answer: 72.6%

Question: And the growth [7]?
Answer: -87.7% (active)

Question: And the growth [8]?
Answer: 97.7%

Question: And the growth [9]?
Answer: 65.4%

Question: What about the growth [10] of the same compound?
Answer: 89.3%

Question: What about the growth [11] of the same compound?
Answer: 104%

Question: And the growth [12]?
Answer: 61.7%

Question: And the growth [13]?
Answer: 105%

Question: And the growth [14]?
Answer: 97.3%

Question: And the growth [15]?
Answer: 97.9%

Question: And the growth [16]?
Answer: 101%

Question: And the growth [17]?
Answer: 108%

Question: What about the growth [18] of the same compound?
Answer: 88%

Question: What about the growth [19] of the same compound?
Answer: 98.6%

Question: And the growth [20]?
Answer: 94.7%

Question: How did the growth [1] turn out when COC(=O)c1ccc(NC(=O)Nc2ccc(C(=O)OC)cc2)cc1 was run?
Answer: 113%

Question: And the growth [2]?
Answer: 99%

Question: What about the growth [3] of the same compound?
Answer: 104%

Question: What about the growth [4] of the same compound?
Answer: 106%

Question: And the growth [5]?
Answer: 110%

Question: What about the growth [6] of the same compound?
Answer: 85.7%

Question: And the growth [7]?
Answer: 51.2%

Question: And the growth [8]?
Answer: 94.7%

Question: And the growth [9]?
Answer: 105%

Question: And the growth [10]?
Answer: 104%

Question: What about the growth [11] of the same compound?
Answer: 121%

Question: And the growth [12]?
Answer: 90.6%

Question: What about the growth [13] of the same compound?
Answer: 123%

Question: What about the growth [14] of the same compound?
Answer: 94.1%

Question: What about the growth [15] of the same compound?
Answer: 112%

Question: What about the growth [16] of the same compound?
Answer: 115%

Question: And the growth [17]?
Answer: 121%

Question: What about the growth [18] of the same compound?
Answer: 112%

Question: What about the growth [19] of the same compound?
Answer: 104%

Question: And the growth [20]?
Answer: 103%

Question: For COc1ccc(-c2cc(-c3ccccc3)nc(N3CCN(CCNc4ccnc5cc(Cl)ccc45)CC3)n2)cc1, which growth [1] is on record?
Answer: 14.8%

Question: What about the growth [2] of the same compound?
Answer: 67.5%

Question: What about the growth [3] of the same compound?
Answer: 88%

Question: What about the growth [4] of the same compound?
Answer: 94.8%

Question: What about the growth [5] of the same compound?
Answer: -68.6% (active)

Question: And the growth [6]?
Answer: -34.3% (active)

Question: And the growth [7]?
Answer: 2.04% (active)

Question: And the growth [8]?
Answer: -16% (active)

Question: What about the growth [9] of the same compound?
Answer: -94.6% (active)

Question: What about the growth [10] of the same compound?
Answer: -69.1% (active)

Question: And the growth [11]?
Answer: -33.4% (active)

Question: And the growth [12]?
Answer: 0.988% (active)

Question: What about the growth [13] of the same compound?
Answer: -87.7% (active)

Question: What about the growth [14] of the same compound?
Answer: -82.4% (active)

Question: And the growth [15]?
Answer: -34.7% (active)

Question: And the growth [16]?
Answer: -15.1% (active)

Question: What about the growth [17] of the same compound?
Answer: 82.7%

Question: And the growth [18]?
Answer: -40% (active)

Question: What about the growth [19] of the same compound?
Answer: -84.5% (active)

Question: And the growth [20]?
Answer: -70.9% (active)

Question: Which growth [1] does the source give for C=C(C)[C@@H]1CCC[C@]2(C(=O)N3CCN(C)CC3)CC[C@]3(C)[C@@H](CC[C@@H]4[C@@]5(C)CC/C(=N\NC(=O)c6ccncc6)C(C)(C)[C@@H]5CC[C@]43C)[C@@H]12 here?
Answer: 93.3%

Question: And the growth [2]?
Answer: 101%

Question: What about the growth [3] of the same compound?
Answer: 93.7%

Question: And the growth [4]?
Answer: 96.9%

Question: And the growth [5]?
Answer: 88%

Question: What about the growth [6] of the same compound?
Answer: 107%

Question: And the growth [7]?
Answer: 98.3%

Question: What about the growth [8] of the same compound?
Answer: 99.5%

Question: And the growth [9]?
Answer: 93.6%

Question: What about the growth [10] of the same compound?
Answer: 99.1%

Question: What about the growth [11] of the same compound?
Answer: 100%

Question: And the growth [12]?
Answer: 17.6%

Question: What about the growth [13] of the same compound?
Answer: 74.1%

Question: What about the growth [14] of the same compound?
Answer: 66.8%

Question: What about the growth [15] of the same compound?
Answer: 99.7%

Question: What about the growth [16] of the same compound?
Answer: 84.2%

Question: And the growth [17]?
Answer: 104%

Question: And the growth [18]?
Answer: 104%

Question: What about the growth [19] of the same compound?
Answer: 103%

Question: What about the growth [20] of the same compound?
Answer: 74.3%
